SUMO Mot1 rescue: SUMOylation pathway inhibition by Mot1-301 growth rescue; S. cerevisiae Mot1-301 growth rescue, ATP luminescence, 38.5C; percent above DMSO median, 100 means doubled; growth rescue, % at 18.8 µM; 320,000 compounds, 1% hits;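 active means every valid replicate shows activation above 250% relative to neutral control wells; inactive means the rest, any valid replicate at or below 250%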;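 further: OY570 slx delta 5 strain wells were the positive control but not used for scaling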
AI-2 QS modul: Vibrio harveyi AI-2 quorum sensing modulation; Vibrio harveyi JMH597 AI-2 luminescence/OD600 ratio, 9 h; stronger effect = lower value; strain lacks LuxN and CqsS sensors; 0 = neutral-control median; activity change, % at 7.5 µM; 300,000 compounds, 0.4% hits; in the data active means activity change below about -75%, passing the limit was not always enough;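 further: luminescence divided by OD600 gain over 9 h not by final OD600 alone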
NTR1 agonist: NTR1 (human) agonism; P30989; activation, % at 20 µM; 330,000 compounds, 0.17% hits; NTR1-U2OS beta-arrestin-GFP spot imaging, agonist mode;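 active means activation at or above 40% of the spot to cytoplasm intensity ratio, with at least 20 cells analyzed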;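 further: 0% = DMSO without peptide and 100% = 100 nM NTR1 peptide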
Target sequence (P30989 whole entry, looked up): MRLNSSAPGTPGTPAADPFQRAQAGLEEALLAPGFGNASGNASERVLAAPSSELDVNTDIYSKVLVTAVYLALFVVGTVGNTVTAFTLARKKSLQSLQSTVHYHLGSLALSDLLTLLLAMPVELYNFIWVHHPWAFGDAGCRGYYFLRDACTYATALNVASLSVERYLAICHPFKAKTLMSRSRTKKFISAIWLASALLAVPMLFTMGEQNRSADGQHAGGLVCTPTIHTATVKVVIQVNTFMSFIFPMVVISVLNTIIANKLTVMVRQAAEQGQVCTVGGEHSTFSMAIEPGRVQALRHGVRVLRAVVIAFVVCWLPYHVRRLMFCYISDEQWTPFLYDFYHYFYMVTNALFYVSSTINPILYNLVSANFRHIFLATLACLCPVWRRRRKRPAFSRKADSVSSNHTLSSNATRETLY
AHR act: human AHR activation. P35869. AHR-responsive luciferase reporter cells, luminescence. activation, % at 5 µM. 320,000 compounds, 2.5% hits; in the data active means activation above about 47%;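 further: 0% = vehicle wells and 100% = reference agonist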
Cardio protect: protects H9c2 cardiomyocytes from peroxide injury; H2O2 injury protection, ATPLite, 2 h; protection from H2O2 cell death, % at 20 µM; 360,000 compounds, 0.63% hits;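 active means compounds giving at least 50% protection of heart cells from peroxide-induced death in the single-dose screen, raw or plate-pattern-corrected value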;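 further: 0% = DMSO wells with peroxide and 100% = DMSO wells without peroxide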
GRIN3A LBD mod: NR3A (human) ligand-binding domain modulation | NR3A LBD differential scanning fluorimetry, Tm shift; 0% = protein alone, 100% = glycine-bound protein | Tm shift relative to glycine control, % at 25 µM | 340,000 compounds, 2.5% hits | AID 1259313;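 active means melting temperature shift of at least 10% of the positive control shift, at one fixed dose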
* marks the source's active call; other numbers are inactive results; ? = inconclusive; . = not tested or not shown. A selection: hits, their analogues and other compounds. The true share with any hit is near 6.2%.

SMILES	SUMO Mot1 rescue	AI-2 QS modul	NTR1 agonist	AHR act	Cardio protect	GRIN3A LBD mod
O=C(O)c1ccc(/C=N/n2cc(-c3ccccc3)[nH]c2=S)cc1	0	13	0	6	-4	-1
CC(C)NC(=O)c1ccc(CN2CCc3ccccc3C2)cc1	-11	5	3	.	21	-3
Cc1ccc(NC(=O)Nc2sc(=S)n(C)c2C)cc1	329	22	-1	30	8	12*
O=C(O)c1ccc(S(=O)(=O)c2ccc3c(c2)C(=O)N(NC(=O)c2ccccc2)C3=O)cc1	228	17	0	3	-1	23*
CCC(CC)c1nnc(NC(=O)CN2C(=O)c3ccccc3C2=O)s1	8	-50	1	-1	7	0
Oc1ccc(Br)cc1C=Nc1ccc(Cl)cc1	-19	23	2	-3	50*	0
COc1ccc(/C=N/Nc2cc(C)nc3ccc(Br)cc23)cc1	-7	4	1	71*	-20	-5
O=C(NNc1nc(-c2ccc(Cl)cc2)cs1)c1ccco1	3	?	1	43	-4	-5
O=C(/C=C/c1ccc2c(c1)OCO2)Nc1nc2ccccc2s1	2	11	-1	47	2	14*
O=C(Nc1ccc(NC(=O)c2ccccc2F)cc1)c1cccs1	6	.	-1	-4	-2	22*
Cc1ccc(/C(N)=N/OC(=O)c2ccc3ccccc3c2)cc1	238	22	2	25	-9	27*
Cc1ccc(C(=O)Nc2cc(Cl)ccc2N2CCCCC2)s1	0	-3	3	1	-16	22*
COc1cc(NC(=O)COC(=O)c2ccccc2F)cc(OC)c1	12	-8	1	0	-3	2
COC(=O)c1sccc1NC(=O)/C=C\c1ccc(Cl)cc1Cl	.	.	.	.	-10	-2
COc1ccc(CN2C[C@@H](CO)O[C@@H](n3cnc4c(NCc5ccc(F)cc5)ncnc43)C2)cc1	.	.	.	.	0	.
CCOC(=O)c1ccc(NCc2nc3ccccc3n2C)cc1	-23	3	-1	59*	-7	0
O=C(NC1CC1)C1CCN(S(=O)(=O)c2ccc(Cl)c([N+](=O)[O-])c2)CC1	2	.	0	1	4	2
CN(C)C(/C=C/Nc1ccc(F)cc1)=C(C#N)C#N	-4	29	1	45	3	-1
CCCn1c(N)c(C(=O)CN(C)CC(=O)Nc2c(Cl)cccc2Cl)c(=O)[nH]c1=O	0	.	4	0	1	1
C/C(=N\NC(=O)CNc1ccccc1)c1ccccc1	32	15	0	8	-6	0
COCCn1c(C)c(C)c2c(NCCc3ccccc3)ncnc21	-21	8	3	.	-2	0
O=C(Nc1ccc2ncccc2c1)Nc1ccc2ncccc2c1	-10	-44	-1	0	18	33*
Cn1c(=O)[nH]c(=O)c2c1nc1n2CC(O)CN1c1ccccc1 (stereo not given)	300	5	0	3	4	4
COc1ccc(Cl)cc1NC(=O)Nc1cnccn1	-11	2	4	53*	2	-1
CCN(Cc1nc2ccccc2c(=O)[nH]1)C(=O)COc1ccccc1-c1ccccc1	18	.	8	5	6	-2
SMILES	SUMO Mot1 rescue	AI-2 QS modul	NTR1 agonist	AHR act	Cardio protect	GRIN3A LBD mod
O=C(Nc1cccc2nsnc12)c1ccc(-c2cccc(Cl)c2)o1	-13	.	4	52*	9	1
COC(=O)c1[nH]c2ccc(C)cc2c1NC(=O)CN1CCCc2ccccc21	32	-1	0	57*	26	-5
COc1ccc(Br)cc1/C=N/NC(=O)CNC(=O)/C=C/c1ccccc1	0	13	37	31	64*	2
Nc1ccc(-c2cc(-c3cccc(N)c3)nc(-c3ccccc3)n2)cc1	-13	11	0	33	-3	22*
c1ccc2c(c1)oc1c(Nc3ccc4c(c3)OCO4)ncnc12	0	15	0	42	-16	2
COC(=O)C1OCOC2C(C(=O)OC)OCOC12 (stereo not given)	.	.	.	.	-3	-7
Cc1c(C(=O)O)oc2c(F)cccc12	-3	13	0	0	-5	-2
CCSC1=N/C(=C\c2ccc(C(=O)O)cc2)C(=O)S1	1	14	0	1	7	20*
CCCCn1c(O)c(N=Nc2ccccc2O)c2ccccc21	-1	.	0	60*	-10	1
Cc1ccc(SCc2c(C(=O)N/N=C/c3ccncc3)nnn2-c2nonc2N)cc1	7	11	10	5	0	9
CCOc1ccc(N(CC(=O)NCc2ccc(OC)cc2)S(C)(=O)=O)cc1	-19	14	0	5	-2	-1
CCOC(=O)C1CCCN(S(=O)(=O)c2ccc(S(=O)(=O)N3CCCC3)cc2)C1 (stereo not given)	-9	5	0	-1	-9	1
O=C(Nc1cccnc1)c1ccc(Cl)c(S(=O)(=O)N2CCc3ccccc32)c1	-2	38	8	12	25	2
O=C(NC1CCN(C(=O)Nc2ccccc2Cl)CC1)c1cccc(F)c1	4	.	0	0	-1	-2
O=C(N/N=C/c1cccc(NC(=O)c2ccc(Cl)cc2)c1)c1ccc(O)cc1	30	19	5	26	1	29*
Cc1ccsc1/C=N/Nc1cccc(C(=O)O)c1	-2	92	-1	-10	-3	20*
CN1C(=O)/C(=C\c2ccc(OC(=O)c3ccco3)cc2)SC1=S	0	30	2	2	-6	1
Nc1c(C(=O)Nc2nc3ccccc3s2)sc2nc(-c3cccs3)ccc12	0	6	23	47	-39	28*
CC(OC(=O)c1cccc(S(=O)(=O)Nc2cccc(C(F)(F)F)c2)c1)C(=O)Nc1ccc2c(c1)OCCO2 (stereo not given)	-12	14	0	0	-16	26*
Cc1c(NC(=O)c2cc(Br)ccc2Cl)cccc1-n1cnnn1	-2	.	-1	4	-1	4
COc1ccccc1N1CCN(C(=O)CSc2nc3ncnc(N)c3[nH]2)CC1	-18	8	0	1	6	-1
c1ccc(CSc2ccc3nnc(-c4cccnc4)n3n2)cc1	.	32	10	27	20	14*
S=c1[nH]nc(-c2cc(-c3ccccc3)n[nH]2)n1/N=C/c1ccccc1	164	31	8	11	-9	-9
CC(C)(C)OC(=O)NCC12C=CC(O1)C1C(=O)N(Cc3ccccc3)C(=O)C12 (stereo not given)	9	25	0	3	80*	0
